Experimental data reported in PubChem BioAssay (NCI).
Compounds without any hit were thinned out: in the full panel of roughly 83,000, 20% have a hit.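 Interpretation: 100, growth as untreated; towards 0, rising growth inhibition; 0, no net growth; 0 to -100, cell death. Compounds scoring below 10 were considered active.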 The source made the active and inactive calls.

Assays:
Assay in all cases: NCI-60 one-dose screen, 48 h (100 = growth as untreated, 0 = no growth, -100 = all killed)
Conditions in all cases: 10 µM unless noted
HCT-15 colon = tested on: HCT-15 colon
HT29 colon = tested on: HT29 colon
SNB-75 CNS = tested on: SNB-75 CNS
SNB-19 CNS = tested on: SNB-19 CNS
U251 CNS = tested on: U251 CNS
PC-3 prostate = tested on: PC-3 prostate
SK-MEL-5 melanoma = tested on: SK-MEL-5 melanoma
UACC-62 melanoma = tested on: UACC-62 melanoma
LOX IMVI melanoma = tested on: LOX IMVI melanoma
SK-MEL-28 melanoma = tested on: SK-MEL-28 melanoma
EKVX NSCLC = tested on: EKVX NSCLC
SN12C renal = tested on: SN12C renal
UO-31 renal = tested on: UO-31 renal
TK-10 renal = tested on: TK-10 renal
ACHN renal = tested on: ACHN renal
CAKI-1 renal = tested on: CAKI-1 renal
A498 renal = tested on: A498 renal
CCRF-CEM leukemia = tested on: CCRF-CEM leukemia
MOLT-4 leukemia = tested on: MOLT-4 leukemia

Measured: growth

O=C(CNc1nnc(-c2ccc(Cl)cc2)o1)Nc1ccc(-c2nc3ccccc3s2)cc1
inactive: HCT-15 colon 89.6% | HT29 colon 95.7% | SNB-75 CNS 85.8% | SNB-19 CNS 90.6% | U251 CNS 81.6% | PC-3 prostate 88.6% | SK-MEL-5 melanoma 92.1% | UACC-62 melanoma 86.1% | SK-MEL-28 melanoma 117% | EKVX NSCLC 104% | SN12C renal 94.5% | UO-31 renal 73.3% | TK-10 renal 91.7% | ACHN renal 112% | CAKI-1 renal 100% | A498 renal 82% | CCRF-CEM leukemia 53.3% | MOLT-4 leukemia 33.2%
active: LOX IMVI melanoma -43.1%

CC(=O)c1cnc2ccc(-c3cc(Cl)c(O)c(Cl)c3)nc2c1NC1CCC(CN(C)C)CC1 (configuration not stated)
active: HCT-15 colon 0.375% [2.5 µM] | HT29 colon 0.58% [2.5 µM] | SNB-75 CNS -96.9% [2.5 µM] | SNB-19 CNS 5.41% [2.5 µM] | U251 CNS -26.6% [2.5 µM] | PC-3 prostate -12% [2.5 µM] | SK-MEL-5 melanoma -86.5% [2.5 µM] | UACC-62 melanoma -70.9% [2.5 µM] | LOX IMVI melanoma -61.2% [2.5 µM] | SK-MEL-28 melanoma -39.8% [2.5 µM] | EKVX NSCLC -15.9% [2.5 µM] | SN12C renal -7.95% [2.5 µM] | UO-31 renal -33.1% [2.5 µM] | TK-10 renal -59.7% [2.5 µM] | ACHN renal -0.784% [2.5 µM] | CAKI-1 renal -49.4% [2.5 µM] | A498 renal -88% [2.5 µM] | CCRF-CEM leukemia 1.45% [2.5 µM] | MOLT-4 leukemia -36.4% [2.5 µM]

CS(=O)(=O)N1CCc2c(-c3cnc(N)nc3)nc(N3CCOCC3)nc21
inactive: SNB-19 CNS 16.1% | U251 CNS 12.4% | PC-3 prostate 10.1% | EKVX NSCLC 10.2% | CCRF-CEM leukemia 22.2%
active: HCT-15 colon 9.65% | HT29 colon 6.31% | SNB-75 CNS -45.1% | SK-MEL-5 melanoma -3.03% | UACC-62 melanoma -41.1% | LOX IMVI melanoma 1.28% | SK-MEL-28 melanoma -15.9% | SN12C renal 8.6% | UO-31 renal -21.8% | TK-10 renal -21.4% | ACHN renal 0.427% | CAKI-1 renal -8.15% | A498 renal -49.9% | MOLT-4 leukemia 9.81%

Nc1ccc(S(=O)(=O)O)c2cc(S(=O)(=O)O)cc(O)c12
inactive: HCT-15 colon 101% | HT29 colon 108% | SNB-75 CNS 113% | SNB-19 CNS 105% | U251 CNS 108% | PC-3 prostate 97.8% | SK-MEL-5 melanoma 103% | UACC-62 melanoma 112% | LOX IMVI melanoma 90.2% | SK-MEL-28 melanoma 97.1% | EKVX NSCLC 101% | SN12C renal 102% | UO-31 renal 107% | TK-10 renal 105% | ACHN renal 104% | CAKI-1 renal 100% | A498 renal 107% | CCRF-CEM leukemia 102% | MOLT-4 leukemia 101%

C=CC(=O)Nc1cc2c(Nc3ccc(F)c(Cl)c3)ncnc2cc1C#CC(C)(C)N1CCN(C)CC1
active: HCT-15 colon -78% | HT29 colon -70.4% | SNB-75 CNS -99.8% | SNB-19 CNS -98.9% | U251 CNS -94.8% | PC-3 prostate -87.4% | SK-MEL-5 melanoma -98.4% | UACC-62 melanoma -94.6% | LOX IMVI melanoma -91.4% | SK-MEL-28 melanoma -96.9% | EKVX NSCLC -93% | SN12C renal -87.7% | UO-31 renal -99.8% | TK-10 renal -97.5% | ACHN renal -100% | CAKI-1 renal -99.8% | A498 renal -96.3% | CCRF-CEM leukemia -11.5% | MOLT-4 leukemia -23.1%

CCOC(=O)c1sc(NC(=O)COc2ccc(/C=C3\Cc4ccc(Cl)cc4C3=O)cc2)nc1C
inactive: HCT-15 colon 120% | HT29 colon 116% | SNB-75 CNS 95.8% | SNB-19 CNS 102% | U251 CNS 99.2% | PC-3 prostate 97% | SK-MEL-5 melanoma 106% | UACC-62 melanoma 93.4% | LOX IMVI melanoma 97.9% | SK-MEL-28 melanoma 127% | EKVX NSCLC 111% | SN12C renal 102% | TK-10 renal 149% | ACHN renal 102% | CAKI-1 renal 96.1% | A498 renal 143% | CCRF-CEM leukemia 101% | MOLT-4 leukemia 60.6%
active: UO-31 renal -77.3%

CCCCn1c(C)nc2cc(Nc3nc(N4CCCCC4)nc4nc[nH]c34)ccc21
active: SK-MEL-5 melanoma -31.7% | MOLT-4 leukemia 9.09%
inactive: HCT-15 colon 52.9% | HT29 colon 59.8% | SNB-75 CNS 11.4% | SNB-19 CNS 73.3% | U251 CNS 58.5% | PC-3 prostate 25.7% | UACC-62 melanoma 45.4% | LOX IMVI melanoma 33.7% | SK-MEL-28 melanoma 76% | EKVX NSCLC 52.5% | SN12C renal 49.6% | UO-31 renal 28.1% | TK-10 renal 57.2% | ACHN renal 36.8% | CAKI-1 renal 31.1% | A498 renal 34.3% | CCRF-CEM leukemia 46.6%

CNC(=O)c1cccc2cc(Oc3ccnc4cc(OCC5(N)CC5)c(OC)cc34)ccc12
inactive: HCT-15 colon 57.8% | HT29 colon 34.6% | SNB-75 CNS 26.7% | SNB-19 CNS 67.6% | U251 CNS 66.4% | PC-3 prostate 66.9% | SK-MEL-5 melanoma 76.5% | UACC-62 melanoma 82.2% | LOX IMVI melanoma 46.3% | SK-MEL-28 melanoma 87% | EKVX NSCLC 84.1% | SN12C renal 52.7% | UO-31 renal 37.6% | TK-10 renal 63.9% | ACHN renal 30.9% | CAKI-1 renal 38.2% | A498 renal 57.1% | CCRF-CEM leukemia 44.4% | MOLT-4 leukemia 30.6%
